Screens (PubChem)
Compounds with a hit are over-represented: about 3.4% of the library has one in this group of screens.
FBW7 act: activators of human E3 ligase FBW7; Q969H0; AlphaScreen FBW7–phospho-cyclin E peptide binding, activator screen; hit rate 0.13% among 650,000; normalized activity (activation), % at 26.1 µM; in the data active means normalized activity above about 1.9%;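 further: purified mutant Fbw7 with reduced substrate affinity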
MITF inh: blocks human microphthalmia-associated transcription factor. O75030. AlphaScreen MITF homodimerization, bead proximity signal. inhibition, % at 2.6 µM. hit rate 0.91% among 650,000. AID 1259374; in the data active means inhibition above about 50%
Target sequence (O75030 whole entry, looked up): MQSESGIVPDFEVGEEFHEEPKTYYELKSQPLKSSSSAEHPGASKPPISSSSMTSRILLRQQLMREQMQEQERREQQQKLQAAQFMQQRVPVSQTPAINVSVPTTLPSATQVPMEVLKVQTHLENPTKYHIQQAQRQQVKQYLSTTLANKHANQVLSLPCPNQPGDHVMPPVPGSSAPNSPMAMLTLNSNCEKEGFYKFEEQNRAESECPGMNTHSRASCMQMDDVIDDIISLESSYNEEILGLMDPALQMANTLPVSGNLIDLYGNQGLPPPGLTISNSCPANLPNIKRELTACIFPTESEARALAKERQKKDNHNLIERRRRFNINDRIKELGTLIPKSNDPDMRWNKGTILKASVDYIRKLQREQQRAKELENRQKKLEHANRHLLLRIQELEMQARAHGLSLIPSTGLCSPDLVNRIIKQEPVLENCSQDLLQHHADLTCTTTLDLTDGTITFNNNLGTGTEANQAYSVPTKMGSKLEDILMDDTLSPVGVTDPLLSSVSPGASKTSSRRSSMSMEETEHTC
TEAD-YAP block: TEAD-YAP interaction inhibition; inhibition, % at 9.12 µM; hit rate 1.4% among 640,000; HEK-TIYL cells, TEAD-Gal4/YAP UAS-luciferase luminescence; AID 1259422; in the data active means inhibition above about 32%
GPR151 ag: activators of human GPR151 | activation, % at 11.2 µM | PathHunter beta-arrestin GPR151 cells, luminescence | Q8TDV0 | hit rate 1% among 650,000; in the data active means activation above about 4.9%
A number is an active result; - = inactive; . = not tested or not shown.

SMILES	FBW7 act	MITF inh	TEAD-YAP block	GPR151 ag
CC1COC2=C(F)C(F)=CC3C(=O)C(C(=O)O)=CN1C23 (stereo not given)	-	-	-	-
CCNc1nc(NCC)n2c(SCC(=O)c3ccc(OC)c(OC)c3)nnc2n1	-	69	-	-
CCN1/C(=C/c2cc(C)[n+](CCO)c(C)c2)Sc2ccccc21	-	-	33	-
CC1(C)CC(=O)C=C(NNC(=O)/C(=C/c2ccccc2)CCO)C1	1.9	-	-	-
O=C(O)C1c2ccccc2C(=O)N(C2CCCCC2)C1c1ccccc1 (stereo not given)	-	-	-	-
O=C(Nc1ccc2c(c1)OCO2)N1CCC(c2nnc(C3CC3)s2)CC1	2.6	-	-	-
CCOC(=O)c1oc2ccccc2c1NC(=O)c1ccccc1C	-	-	-	-
CCCN(CCC)S(=O)(=O)c1ccc(C(=O)Nc2nc3ccc(S(C)(=O)=O)cc3s2)cc1	-	-	-	-
O=C(Nc1ccnc2ccccc12)c1ccc(Br)cc1	-	-	60	-
COc1ccc(-c2ccc(C(=O)NCc3ccco3)c(N(C)C)n2)cc1	-	-	-	-
CC(C)n1cnc2c(Nc3ccc4c(c3)OCO4)nc(Nc3ccccc3)nc21	-	-	-	-
COc1ccc(N2C(=O)NC(=O)/C(=C/c3ccc(I)o3)C2=O)cc1	-	69	-	-
COc1cccc(CN2CCNC(=O)C2CC(=O)N(C)Cc2ccno2)c1 (stereo not given)	-	-	-	-
OC1CCN(Cc2ccccc2Cl)CC1	-	-	-	-
Nc1ccc(-c2cnn3c(NCc4ccco4)ccnc23)cc1	-	-	-	-
Cc1cccc(CC(=O)Nc2cnn(-c3cccc(C(=O)N4CCNC(=O)CC4)c3)c2)c1	4.3	-	-	-
N#Cc1cc2cc3c(cc2nc1NCCNC(=O)Nc1ccccc1F)OCO3	-	-	-	-
O=C(Nc1ccccc1)c1ccc2nc(NC(=O)C3CCCCC3)sc2c1	-	-	-	-
CCN1C(=O)/C(=C/c2cc3c(cc2[N+](=O)[O-])OCO3)C(=O)NC1=S	-	74	-	-
COCCNC(=S)NNC(=O)c1ccccc1	-	-	-	-
Cc1nc(N)sc1N=Nc1cc(C(=O)O)cc(C(=O)O)c1	-	52	-	-
CCOc1ccc(OCC(O)CNC2CCN(Cc3ccccc3)CC2)cc1 (stereo not given)	-	-	-	-
O=Cc1cc(Br)ccc1OCC(=O)NC1CCCc2ccccc21 (stereo not given)	-	-	-	-
O=C(CCl)N(C1CCCC1)C1CCS(=O)(=O)C1 (stereo not given)	-	-	64.7	-
O=C(O)CNC(=O)c1ccc(N2CCOCC2)c([N+](=O)[O-])c1	-	-	-	-
SMILES	FBW7 act	MITF inh	TEAD-YAP block	GPR151 ag
CC1(C)C(C(=O)O)N2C(=O)C(NC(=O)C(C(=O)O)c3ccccc3)C2S1=O (stereo not given)	2.5	-	-	-
COc1ccc(C(=O)C2CCN(Cc3nnnn3C3CCCCC3)CC2)cc1	-	-	-	-
Cc1cc(C(=O)Nc2ccc(I)c(C)n2)ccc1[N+](=O)[O-]	-	-	-	-
O=C(O)CN1C(=O)/C(=N\N2C(=O)CSC2=S)c2ccccc21	-	55.5	-	-
O=[N+]([O-])c1ccccc1NC(=S)N/N=C/c1ccc(O)c(O)c1O	-	57	49	-
Cc1ccc([N+](=O)[O-])cc1N1C(=O)C2CC=C(Cl)CC2C1=O (stereo not given)	-	-	-	-
COc1ccc(/C=N/NC(=O)COc2cc(C)ccc2C(C)C)cc1O	-	-	63	-
O=C(NCCc1nnc2n1CCN(C1CCSC1)CC2)C1CCCCC1 (stereo not given)	-	-	-	-
Cc1sc(NC(=O)CSc2nnnn2-c2ccccc2)nc1-c1ccccc1	-	-	-	-
CO/N=C/c1ccc(OC)c(Oc2nc(OC)cc(OC)n2)c1	-	-	33	-
Cc1ccc2nc(-c3ccc(NC(=O)c4ccccc4C(=O)O)cc3)sc2c1	-	-	83	-
O=C(Nc1cccc(O)c1)c1cc(-c2ccc(Br)cc2)on1	-	-	74	-
O=S(=O)(c1ccccc1)N1CCC(O)(CSc2ccc(Cl)cc2)CC1	-	-	39	-
CCOc1cc(C2Nc3ccc(C(=O)c4ccccc4)cc3NC3=C2C(=O)CCC3)ccc1O (stereo not given)	-	-	64	-
O=C1NC(=Nc2ccccc2)S/C1=C/c1ccc(O)c(O)c1	-	-	47	-
COc1ccc(-c2cccc(C(=O)NCc3ccc4c(c3)OCO4)c2)cc1	-	-	-	-
O=C1NC(=Nc2ccc(F)cc2)S/C1=C\c1ccco1	-	-	-	-
COc1cc(SC)ccc1C(=O)Nc1nccs1	-	-	45.9	-
O=[N+]([O-])c1cccc(-c2nc(-c3ccccc3Cl)no2)c1	2.1	-	-	-
Cc1noc(C)c1CC(=O)N1CCOc2ccc(CN3CCc4ccccc4C3)cc2C1	-	-	-	-
CNC(=O)/C(C#N)=C/c1c(Oc2cccc(C)c2C)nc2c(C)cccn2c1=O	-	-	34.9	-
O=C(Nc1nc2ccccc2s1)c1ccc(C(=O)c2ccccc2)o1	-	-	36	-
N#CCn1c(=O)n(CCc2ccccc2)c(=O)c2cccnc21	-	-	-	-
CC(=O)c1ccc(OCCN2CCCCC2)cc1	-	-	-	-
COC(=O)[C@@H]1C[C@@H](NC(=O)Cc2ccc(F)cc2)CN1Cc1ccc(C)cc1C	-	-	-	-
SMILES	FBW7 act	MITF inh	TEAD-YAP block	GPR151 ag
Cc1ccccc1NC(=O)C(=O)N/N=C/c1ccccc1O	-	52	-	-
COc1cccc(C(C[N+](=O)[O-])c2c[nH]c3ccccc23)c1 (stereo not given)	-	-	54.0	-
c1ccc(-c2nnc(SCCN3CCN(CCSc4nnc(-c5ccccc5)n4-c4ccccc4)CC3)n2-c2ccccc2)cc1	-	-	-	-
CC(=O)Oc1cccc2ccc(/C=C/c3cc4c(cc3Cl)OCO4)nc12	-	-	-	-
CCCCOC(=O)c1cccc(NC(=O)c2ccc(C(C)(C)C)cc2)c1	-	-	52.1	-
O=C(Nc1nc(-c2cccc3ccccc23)cs1)c1cc([N+](=O)[O-])ccc1Cl	-	-	44	-
CC(C)OCc1cc(CN2CCOCC2)c(O)c2ncccc12	-	94	-	-
O=C(CN1C(=O)/C(=C\c2ccccc2Br)Oc2ccccc21)NC1CCCC1	-	-	57.2	-
c1ccc(-c2cc3ccccc3[nH]2)nc1	-	-	-	-
